{"source": "the supplement of paper PMC11732987", "about": "“Enantioselective OTUD7B fragment discovery through chemoproteomics screening and high-throughput optimisation” (Communications Chemistry, 2025)", "test_in_all_cases": "log2 ratio of Biotin-Ahx-Ub-VS probe labelling (fragment/DMSO); higher = less target engagement (more negative = stronger competition), active = hit call of the paper (q ≤ 0.05, log2 ratio ≤ -1)", "conditions_in_all_cases": "compound concentration: 200 uM; treatment time: 3 h", "key": {"USP19": {"target": "T1, USP19 (UniProt O94966)", "T1 sequence (whole entry)": "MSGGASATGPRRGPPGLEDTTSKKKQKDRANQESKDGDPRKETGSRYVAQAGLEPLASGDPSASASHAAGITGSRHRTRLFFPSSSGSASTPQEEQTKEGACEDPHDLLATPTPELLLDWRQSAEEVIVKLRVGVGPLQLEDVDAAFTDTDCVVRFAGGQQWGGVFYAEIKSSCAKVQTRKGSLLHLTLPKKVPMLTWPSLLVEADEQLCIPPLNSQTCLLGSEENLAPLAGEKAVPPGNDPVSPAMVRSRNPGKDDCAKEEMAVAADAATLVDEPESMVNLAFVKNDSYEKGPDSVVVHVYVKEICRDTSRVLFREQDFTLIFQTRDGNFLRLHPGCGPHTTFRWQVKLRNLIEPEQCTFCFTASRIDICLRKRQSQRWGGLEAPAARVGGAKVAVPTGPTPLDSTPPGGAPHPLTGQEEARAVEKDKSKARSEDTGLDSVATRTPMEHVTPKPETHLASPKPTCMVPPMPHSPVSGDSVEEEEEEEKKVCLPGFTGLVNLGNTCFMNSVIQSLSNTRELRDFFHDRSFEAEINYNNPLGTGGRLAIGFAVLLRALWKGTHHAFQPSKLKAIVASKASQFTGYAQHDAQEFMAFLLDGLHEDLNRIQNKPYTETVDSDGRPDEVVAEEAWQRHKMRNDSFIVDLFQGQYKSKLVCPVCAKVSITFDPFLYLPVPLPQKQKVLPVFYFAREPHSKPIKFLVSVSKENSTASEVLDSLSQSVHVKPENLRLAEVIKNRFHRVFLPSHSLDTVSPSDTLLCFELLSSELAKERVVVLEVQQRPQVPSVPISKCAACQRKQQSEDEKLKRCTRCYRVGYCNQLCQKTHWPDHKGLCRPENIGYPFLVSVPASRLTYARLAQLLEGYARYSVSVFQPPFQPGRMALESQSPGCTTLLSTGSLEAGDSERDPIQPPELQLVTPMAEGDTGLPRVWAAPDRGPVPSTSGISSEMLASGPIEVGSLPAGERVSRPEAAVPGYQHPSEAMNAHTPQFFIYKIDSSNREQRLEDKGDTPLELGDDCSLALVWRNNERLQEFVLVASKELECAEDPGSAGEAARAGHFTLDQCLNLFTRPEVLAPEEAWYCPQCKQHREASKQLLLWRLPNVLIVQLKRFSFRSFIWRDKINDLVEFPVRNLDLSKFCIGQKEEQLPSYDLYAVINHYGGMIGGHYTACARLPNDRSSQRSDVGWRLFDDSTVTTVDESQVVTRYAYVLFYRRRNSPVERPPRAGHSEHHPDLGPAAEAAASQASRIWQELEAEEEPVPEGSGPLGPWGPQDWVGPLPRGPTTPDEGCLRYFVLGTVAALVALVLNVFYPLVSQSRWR", "method_in_brief": "(§1)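 Triplicate samples of HEK293T lysate, 495 µg each, received fragment at 200 µM or vehicle for 3 h, followed by Biotin-Ahx-Ub-VS (0.5 µM final) for 1 h. After NeutrAvidin enrichment of labelled DUBs and LysC/trypsin digestion, peptides were run by diaPASEF LC-MS/MS. The values are average log2 fragment/vehicle ratios from global-median-normalised Spectronaut label-free quantities, tested by unpaired t-test on proteins having ≥2 unique peptides.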"}, "USP24": {"target": "USP24 (UniProt Q9UPU5)", "sequence (Q9UPU5 whole entry)": "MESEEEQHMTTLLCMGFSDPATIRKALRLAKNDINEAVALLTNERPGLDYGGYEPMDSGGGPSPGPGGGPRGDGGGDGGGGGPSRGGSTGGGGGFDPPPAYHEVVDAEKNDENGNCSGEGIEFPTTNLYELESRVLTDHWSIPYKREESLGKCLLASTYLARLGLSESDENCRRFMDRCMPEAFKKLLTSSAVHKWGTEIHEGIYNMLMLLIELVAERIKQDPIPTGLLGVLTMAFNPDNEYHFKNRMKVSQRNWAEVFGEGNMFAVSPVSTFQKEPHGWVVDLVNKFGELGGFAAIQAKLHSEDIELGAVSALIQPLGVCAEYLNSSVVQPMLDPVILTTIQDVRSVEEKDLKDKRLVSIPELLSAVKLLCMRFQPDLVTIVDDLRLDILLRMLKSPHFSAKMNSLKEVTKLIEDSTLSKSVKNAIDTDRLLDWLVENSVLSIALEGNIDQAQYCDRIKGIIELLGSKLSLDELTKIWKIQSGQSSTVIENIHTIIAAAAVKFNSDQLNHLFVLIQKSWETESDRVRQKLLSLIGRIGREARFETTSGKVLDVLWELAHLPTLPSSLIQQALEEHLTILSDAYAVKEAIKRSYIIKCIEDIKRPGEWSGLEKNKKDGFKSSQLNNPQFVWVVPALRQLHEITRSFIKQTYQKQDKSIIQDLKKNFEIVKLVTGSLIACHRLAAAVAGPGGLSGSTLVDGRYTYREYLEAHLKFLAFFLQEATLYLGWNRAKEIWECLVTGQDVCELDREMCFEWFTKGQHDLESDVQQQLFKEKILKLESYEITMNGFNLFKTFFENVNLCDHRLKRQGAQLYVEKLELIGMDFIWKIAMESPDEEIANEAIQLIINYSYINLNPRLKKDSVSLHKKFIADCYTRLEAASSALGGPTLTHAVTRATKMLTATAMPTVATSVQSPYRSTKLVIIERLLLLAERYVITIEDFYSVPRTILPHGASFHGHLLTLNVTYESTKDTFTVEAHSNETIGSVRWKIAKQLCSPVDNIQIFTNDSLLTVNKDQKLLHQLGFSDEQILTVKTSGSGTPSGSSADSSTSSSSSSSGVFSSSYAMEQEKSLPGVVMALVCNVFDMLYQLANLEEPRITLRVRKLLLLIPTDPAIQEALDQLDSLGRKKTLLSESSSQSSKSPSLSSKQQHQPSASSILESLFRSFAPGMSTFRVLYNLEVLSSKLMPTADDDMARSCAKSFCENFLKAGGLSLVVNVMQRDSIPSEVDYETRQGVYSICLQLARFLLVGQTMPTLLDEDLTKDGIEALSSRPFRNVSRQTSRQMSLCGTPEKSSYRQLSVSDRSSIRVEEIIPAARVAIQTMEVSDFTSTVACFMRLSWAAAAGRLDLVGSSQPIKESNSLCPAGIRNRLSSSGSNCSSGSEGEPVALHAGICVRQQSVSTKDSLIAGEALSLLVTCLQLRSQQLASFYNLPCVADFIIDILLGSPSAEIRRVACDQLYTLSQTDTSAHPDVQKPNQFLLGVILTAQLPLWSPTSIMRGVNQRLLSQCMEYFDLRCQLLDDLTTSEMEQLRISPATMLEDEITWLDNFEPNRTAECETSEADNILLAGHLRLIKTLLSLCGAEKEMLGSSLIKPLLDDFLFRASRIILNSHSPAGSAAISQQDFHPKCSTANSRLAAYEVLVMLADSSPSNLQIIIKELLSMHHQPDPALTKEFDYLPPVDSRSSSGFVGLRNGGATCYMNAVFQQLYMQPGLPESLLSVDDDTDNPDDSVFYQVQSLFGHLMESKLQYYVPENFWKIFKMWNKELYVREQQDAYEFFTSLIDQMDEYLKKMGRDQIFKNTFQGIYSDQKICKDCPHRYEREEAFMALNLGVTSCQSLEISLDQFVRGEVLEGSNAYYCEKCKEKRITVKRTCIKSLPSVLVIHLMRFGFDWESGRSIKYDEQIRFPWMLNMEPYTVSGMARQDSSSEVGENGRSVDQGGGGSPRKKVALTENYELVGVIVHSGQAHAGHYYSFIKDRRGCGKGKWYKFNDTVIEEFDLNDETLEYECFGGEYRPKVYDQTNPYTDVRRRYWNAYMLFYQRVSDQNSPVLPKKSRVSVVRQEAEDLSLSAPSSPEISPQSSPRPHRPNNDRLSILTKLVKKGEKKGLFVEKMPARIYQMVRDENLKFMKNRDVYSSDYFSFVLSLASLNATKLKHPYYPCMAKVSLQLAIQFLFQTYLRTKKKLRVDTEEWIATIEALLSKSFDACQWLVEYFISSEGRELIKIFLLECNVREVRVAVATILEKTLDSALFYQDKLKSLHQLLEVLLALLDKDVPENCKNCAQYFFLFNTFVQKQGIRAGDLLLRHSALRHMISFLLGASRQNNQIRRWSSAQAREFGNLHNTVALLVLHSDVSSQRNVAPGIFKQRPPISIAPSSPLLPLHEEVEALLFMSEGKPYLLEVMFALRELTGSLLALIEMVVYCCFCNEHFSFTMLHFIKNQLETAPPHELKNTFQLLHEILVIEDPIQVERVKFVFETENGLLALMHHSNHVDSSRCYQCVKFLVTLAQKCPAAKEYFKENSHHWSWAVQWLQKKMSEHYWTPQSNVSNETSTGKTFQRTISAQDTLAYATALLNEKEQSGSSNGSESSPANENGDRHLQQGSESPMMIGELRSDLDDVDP", "method_in_brief": "as §1"}, "USP25": {"target": "T2, USP25 (UniProt Q9UHP3)", "T2 sequence (whole entry)": "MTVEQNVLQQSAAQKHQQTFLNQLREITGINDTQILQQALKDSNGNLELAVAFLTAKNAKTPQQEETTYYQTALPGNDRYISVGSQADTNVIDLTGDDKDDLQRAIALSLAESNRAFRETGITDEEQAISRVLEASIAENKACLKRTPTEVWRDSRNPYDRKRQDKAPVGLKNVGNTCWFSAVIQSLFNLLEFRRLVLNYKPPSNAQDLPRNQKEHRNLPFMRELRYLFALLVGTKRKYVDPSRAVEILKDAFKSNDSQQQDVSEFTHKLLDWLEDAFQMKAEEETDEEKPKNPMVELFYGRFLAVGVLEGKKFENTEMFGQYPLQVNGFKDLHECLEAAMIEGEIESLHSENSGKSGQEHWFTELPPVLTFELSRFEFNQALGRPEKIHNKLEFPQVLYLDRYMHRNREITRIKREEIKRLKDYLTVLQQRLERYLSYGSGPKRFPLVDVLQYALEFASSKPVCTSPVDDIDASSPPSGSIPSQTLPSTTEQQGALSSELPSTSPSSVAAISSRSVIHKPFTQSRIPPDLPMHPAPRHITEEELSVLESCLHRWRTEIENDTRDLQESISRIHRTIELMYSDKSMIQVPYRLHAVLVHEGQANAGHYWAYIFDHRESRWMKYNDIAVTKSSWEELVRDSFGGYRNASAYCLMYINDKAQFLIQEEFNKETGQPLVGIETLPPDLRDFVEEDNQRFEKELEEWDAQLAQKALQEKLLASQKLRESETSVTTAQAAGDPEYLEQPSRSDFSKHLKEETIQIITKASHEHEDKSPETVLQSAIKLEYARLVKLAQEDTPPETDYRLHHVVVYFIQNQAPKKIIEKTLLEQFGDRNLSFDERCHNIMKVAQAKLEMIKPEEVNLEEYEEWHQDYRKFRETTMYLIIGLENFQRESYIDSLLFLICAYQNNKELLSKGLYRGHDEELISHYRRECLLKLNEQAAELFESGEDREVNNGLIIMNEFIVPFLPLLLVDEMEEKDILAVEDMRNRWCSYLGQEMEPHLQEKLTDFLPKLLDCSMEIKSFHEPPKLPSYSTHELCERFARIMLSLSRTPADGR", "method_in_brief": "as §1"}, "USP28": {"target": "T3, USP28 (UniProt Q96RU2)", "T3 sequence (whole entry)": "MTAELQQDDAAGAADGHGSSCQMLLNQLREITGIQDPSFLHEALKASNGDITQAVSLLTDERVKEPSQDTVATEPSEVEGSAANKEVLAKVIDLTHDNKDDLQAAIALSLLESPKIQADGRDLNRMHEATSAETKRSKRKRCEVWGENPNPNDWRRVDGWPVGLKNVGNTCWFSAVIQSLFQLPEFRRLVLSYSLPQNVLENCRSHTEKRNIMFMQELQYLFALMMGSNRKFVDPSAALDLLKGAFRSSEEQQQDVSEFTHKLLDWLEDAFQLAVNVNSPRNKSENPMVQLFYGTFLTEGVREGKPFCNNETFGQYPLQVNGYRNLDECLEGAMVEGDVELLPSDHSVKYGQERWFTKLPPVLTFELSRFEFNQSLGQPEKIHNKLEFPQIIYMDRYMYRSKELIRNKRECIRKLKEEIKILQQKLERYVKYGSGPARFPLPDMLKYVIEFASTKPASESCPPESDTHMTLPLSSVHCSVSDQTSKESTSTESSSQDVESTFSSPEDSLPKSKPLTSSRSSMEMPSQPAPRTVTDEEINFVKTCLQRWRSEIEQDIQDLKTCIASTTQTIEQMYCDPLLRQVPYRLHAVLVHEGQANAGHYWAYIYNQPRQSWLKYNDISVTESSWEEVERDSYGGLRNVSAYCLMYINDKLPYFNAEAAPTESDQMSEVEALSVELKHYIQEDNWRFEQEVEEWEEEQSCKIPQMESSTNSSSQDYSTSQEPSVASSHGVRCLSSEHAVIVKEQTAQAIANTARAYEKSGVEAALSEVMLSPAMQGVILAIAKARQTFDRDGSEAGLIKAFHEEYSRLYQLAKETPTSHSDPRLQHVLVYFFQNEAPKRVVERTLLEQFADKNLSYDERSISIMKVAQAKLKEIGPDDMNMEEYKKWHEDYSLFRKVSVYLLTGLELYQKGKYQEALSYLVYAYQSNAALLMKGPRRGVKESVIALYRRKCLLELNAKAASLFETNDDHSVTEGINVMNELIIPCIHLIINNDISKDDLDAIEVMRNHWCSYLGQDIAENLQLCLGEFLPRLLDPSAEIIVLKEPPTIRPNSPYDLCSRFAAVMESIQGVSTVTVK", "method_in_brief": "as §1"}}, "note": "A number with no mark means an inactive call.", "data": [{"smiles": "COc1ccc(Cl)cc1NC(=O)CCl", "values": [{"measurement": "log2 ratio of Biotin-Ahx-Ub-VS probe labelling", "setting": "USP19", "result": -0.52}, {"measurement": "log2 ratio of Biotin-Ahx-Ub-VS probe labelling", "setting": "USP24", "result": "-1.54 (active)"}, {"measurement": "log2 ratio of Biotin-Ahx-Ub-VS probe labelling", "setting": "USP25", "result": -0.784}, {"measurement": "log2 ratio of Biotin-Ahx-Ub-VS probe labelling", "setting": "USP28", "result": -0.959}]}]}
